This is a sample that favours compounds with a hit; in the whole collection about 8% have one here.
HT1080-NT tox – kills 2HG-producing HT-1080-NT fibrosarcoma cells; HT-1080-NT fibrosarcoma viability, CellTiter-Glo ATP luminescence, 48 h; Potency, µM (top dose mostly 46.1 µM), for inactives: top-dose activity, negative = less viability, most hits filed as cytotoxic; 360,000 tested, 1.6% active;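 also: NT is the 2HG producing partner of a matched IDH1 knockdown line; 0% = DMSO-treated cells and -100% = media-only wells without cells; nearly all actives have a fitted effect of over 55% in size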
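Viability by CellTiter-Glo luminescence after 48 h compound exposure at 37C of HT-1080-NT cells (750/well, RPMI, 5% FBS). % activity scaled between DMSO wells and medium-only wells, then curve-fitted and categorized by curve class.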
HT1080 IDH1KD tx – kills HT-1080 cells with IDH1 knockdown. HT-1080 IDH1 knockdown viability, ATP luminescence, 48 h. Potency, µM (titrated, usually from 46.1 µM), for the others: top-dose activity, negative = toxicity, actives largely listed as cytotoxic. 360,000 tested, 2% active. AID 686971;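 also: 0% = DMSO wells and -100% = cell-free medium wells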
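CellTiter-Glo luminescence after 48 h compound exposure at 37 degrees C of IDH1-knockdown HT-1080 cells in 5% FBS RPMI. %Activity scaled between DMSO wells and cell-free media wells, with curves fitted and assigned curve classes.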
MCF10A rereplic – inducers of DNA re-replication in MCF 10A breast cells; MCF 10A DNA re-replication, Hoechst nuclear intensity, 48 h; Potency, µM (series often up to 46.1 µM), without a hit: at the top dose activity, positive = re-replication, most hits filed as activators; 350,000 tested, 2.9% active; also: % of control where 0% means no effect; nearly all actives have a fitted effect of over 50% in size
KB-V1 MDR tox – kills drug-selected multidrug resistant KB-V1 cells | KB-V1 MDR cells viability, CellTiter-Glo, 72 h | Potency, µM (top dose mostly 46.1 µM), actives largely listed as cytotoxic | 400,000 tested, 3.4% active | AID 1347076; also: % is scaled to controls: 0 for no effect and ±100 for the full control effect; nearly all actives have a fitted effect of over 60% in size
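Cytotoxicity toward P-gp-expressing KB-V1 cells was determined as loss of CellTiter-Glo luminescence after 72 h at 37 degrees C. Compounds were tested in quantitative HTS format across a concentration range, with curves fitted to normalized data.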
SW480 rereplic – induces DNA re-replication in SW480 colon adenocarcinoma cells; SW480 DNA re-replication, Hoechst DNA content imaging, 48 h; AID 624297; Potency, µM (titrated, usually from 46.1 µM), without a hit: at the top dose re-replication activation, hits mostly activators; 340,000 tested, 1.8% active; also: % of control where 0% means no effect; nearly all actives have a fitted effect of over 55% in size
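First, 250 cells per well were seeded. Next, compound or vehicle (23 nL) was pinned in, plates sat 48 hr at 37 C. Finally Hoechst was added for 40 min before fluorescence scanning.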
KB-3-1 cytotox – KB-3-1 parental cell cytotoxicity. KB-3-1 viability, CellTiter-Glo ATP luminescence, 72 h. Potency, µM (highest dose often 46.1 µM), most hits filed as cytotoxic. 400,000 tested, 1.4% active. AID 1347075; also: % is scaled to controls: 0 for no effect and ±100 for the full control effect; nearly all actives have a fitted effect of over 60% in size
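KB-3-1 parental drug-naive adenocarcinoma cells in DMEM/10% FBS, incubated 72 h at 37 C with pin-transferred compounds across a concentration series. Viability by CellTiter-Glo luminescence; concentration-response curves fitted after normalization.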
An asterisk follows results filed as active; i = inactive; u = inconclusive; x = no result given; ! = not confirmed by another sample; [ ] = another dose, or the depositor's remark. Calls follow the shape of the dose curve; as a rule, active = well fitted curve in the direction sought with a large enough effect; inconclusive = small, poorly fitted or top-dose-only effect, or another doubt; inactive = no such curve, though single readings can be large; an effect the other way counts as inactive or inconclusive. Potency is read from the fitted curve at half-maximal effect.

SMILES | HT1080-NT tox | HT1080 IDH1KD tx | MCF10A rereplic | KB-V1 MDR tox | SW480 rereplic | KB-3-1 cytotox
O=S(=O)(c1ccc(C(F)(F)F)cc1)N1CCCN(c2ccc(C(F)(F)F)cn2)CC1 | -20% | -15% | u | u | 2% | i
NC(=O)c1sc2nc3c(c(-c4cccs4)c2c1N)CCCCC3 | -6% | -20% | 13µM* | i | u | i
OC(CSc1nnnn1-c1ccccc1)Cn1c2ccccc2c2ccccc21 (configuration not stated) | -53% | u | x | 21µM* | x | u
COc1ccc(C(C)(C)C)cc1NC(=O)Nc1ccc2c(c1)OCO2 | -1% | u | u | 23µM* | u | i
c1ccc(NC(c2ccccc2)c2ccncc2)cc1 (configuration not stated) | 0% | 5% | 24% | i | 2% | u
CCCCn1nnnc1NCc1ccc(C)cc1 | 0% | -3% | 5% | i | 27% | i
CC1CCCN(C(=O)CN2C(=O)NC3(CCCCC3C)C2=O)C1 (configuration not stated) | 8% | 4% | -16% | i | -51% | i
COc1ccc(-c2c(-c3ccsc3)oc3ccc(N4CCOCC4)cc23)cn1 | 0% | 4% | 18µM* | i | 4% | i
COc1ccc(O)c(C(=O)c2coc(=N)c(C(=O)Nc3ccc(SC(F)F)cc3)c2)c1 | -10% | -14% | 29% | 23µM* | 0% | i
CC1CCN(S(=O)(=O)c2ccc3c(c2)N(CC(=O)NCCCN(Cc2ccccc2)C(C)C)C(=O)CO3)CC1 | -23% | -14% | -6% | i | u | i
CC(=O)/C=C/c1ccc2c(c1)S(=O)(=O)N(C1CCCC1)[C@H]2CC(C)=O | x | x | x | 18µM* | x | u
CN1C(C)(C)CC(NC(=O)c2ccco2)CC1(C)C | 9% | 0% | -1% | i | 9% | i
COc1cccc(C2CC(=O)Nc3n[nH]c(-c4ccccc4)c32)c1OC (configuration not stated) | 17% | 8% | 11% | i | -16% | i
CCn1c(C(=O)N2CCc3ccccc3C2)cc2oc3ccccc3c21 | 16% | 5% | 16µM* | i | 1% | i
COc1ccc2nc(NS(=O)(=O)c3ccc(C)cc3)c(Nc3cc(Cl)ccc3OC)nc2c1 | x | x | x | i | x | u
COc1ccc(CN(C(=O)CSc2nnc(-c3c[nH]c4ccccc34)o2)c2ccc(F)cc2)cc1OC | u | u | 4.1µM* | 15µM* | 7% | u
O=C(/C=C/c1cccnc1)c1cc(F)ccc1O | 0% | 1% | 3% | i | -16% | i
CC1=CC(C)(C)Nc2ccc(OC(=O)CN3C(=O)CCC3=O)cc21 | u | 2.5µM* | -2% | u | 4.1µM* | i
N=c1c(C(=O)NC2CCCCC2)cc2c(=O)n3ccccc3nc2n1Cc1ccco1 | -6% | 6% | u | i | 21µM* | i
O=C(O)C(c1ccccc1)N1C(=O)c2cccc3cccc(c23)C1=O (configuration not stated) | -3% | -9% | 3% | i | -1% | i
CCOc1ccc(N(CC(=O)Nc2cccc(F)c2)S(=O)(=O)c2c(C)noc2C)cc1 | u | u | u | u | 18% | 21µM*
COc1cc(C(N)=O)cc(Br)c1OCc1ccccc1 | 1% | -17% | 22% | u | -7% | i
CC(C)(C)c1ccc(C(=O)/C=C2\NC(=O)CS2)cc1 | -20% | -21% | u | u | 1% | u
O=C(O)COn1c(-c2ccccc2)nc2ccc([N+](=O)[O-])cc21 | 9% | 23% | -7% | i | -6% | i
O=C(N/N=C/c1ccc(N2CCCCC2)o1)c1ccccc1[N+](=O)[O-] | -5% | u | 5.8µM* | i | 7.3µM* | i
SMILES | HT1080-NT tox | HT1080 IDH1KD tx | MCF10A rereplic | KB-V1 MDR tox | SW480 rereplic | KB-3-1 cytotox
N=c1c(C(=O)NCCc2ccccc2)cc2c(=O)n3ccccc3nc2n1CCCN1CCOCC1 | -29% | -21% | u | u | 5.2µM* | i
COc1cccc(C2CC(c3ccc(C(C)C)cc3)n3nc(N)nc3N2)c1 (configuration not stated) | 1% | 6% | -1% | i | 0% | i
COCc1c(C(=O)N2CCN(Cc3ccc(C#N)cc3)CC2)oc2ccccc12 | -15% | -1% | u | 13µM* | -1% | u
COc1cc2c(cc1NC(=O)CN(C)Cc1cccc(OC)c1OC)oc1ccccc12 | -3% | -28% | 7.3µM* | u | u | i
CCSc1nsc(NC(=O)Nc2ccccc2F)n1 | u | -29% | u | 16µM* | -3% | u
Cc1cc(=O)oc2cc(OCC(=O)OCC(=O)Nc3ccc(C(C)C)cc3)ccc12 | 13% | 1% | 3% | i | 1% | i
O=C1NC[C@@H](CCCCN2C[C@H](Cc3ccc(O)cc3)N(CCC3CCCCC3)C(=O)C2=O)N(CCC2CCCCC2)C1=O | u | u | x | u | x | i
CCOC(=O)C1CCN(C(c2cc3ccc(C)c(C)c3[nH]c2=O)c2nnnn2C2CCCCC2)CC1 (configuration not stated) | -6% | u | 13% | 16µM* | 0% | i
CCCCn1c(=O)n(CC(=O)Nc2ccc(C)c(Cl)c2)c(=O)c2c1ncn2Cc1ccco1 | -6% | -4% | 4% | i | 0% | i
Nc1ccc2c(c1)C(=O)c1ccccc1-2 | 15% | 15% | 1% | i | u | i
CCOCCCNC(=O)c1cc2c(-c3ccc(OC)c(OC)c3)nn(C)c2s1 | x | x | x | u | x | i
COc1ccc(-c2nc(SC(C)C(=O)Nc3ccc(NC(C)=O)cc3)n[nH]2)cc1 (configuration not stated) | 3% | 4% | 0% | i | -5% | i
COC(=O)c1c(NC(=O)c2ccc(N(C)S(=O)(=O)c3ccc(C)cc3)cc2)sc2c1CCCC2 | 1% | 17% | 5.8µM* | i | u | i
O=[N+]([O-])c1cccc(NC(=S)Nc2nc(-c3ccccc3Cl)cs2)c1 | u | 18µM* | u | i | 22% | u
COc1cccc2c1C(=N)c1c(O)c3c(c(O)c1C2=O)CC(O)(C(C)=O)CC3OC1CC(N)C(O)C(C)O1 (configuration not stated) | 21µM* | 21µM* | -13% | u | u | u
Cc1ccccc1OCC(=O)OCC(=O)NCc1ccc2c(c1)OCO2 | -1% | 1% | -15% | u | -28% | i
CN(Cc1ccccc1N1CCCC1)C(=O)c1cc2cc(Cl)ccc2o1 | 0%[9.24 µM] | -1% | 15µM* | u | -25% | u
COc1cccc(CNC(=O)CCn2c(=O)c3cccn3c3cccnc32)c1 | u | 11% | 0% | 18µM*! | u | i
COc1ccc([C@H]2CC(=O)C=C(c3ccc4[nH]ccc4c3)C2)cc1OC | -10% | -1% | -5% | i | 3%[9.22 µM] | i
